# Source: PubChem BioAssay (NCATS)
# Results filed as inconclusive are left out. A number with no mark means an inactive call. Activity calls are given as the source filed them. The call rests on the fitted dose curve.
# Biological target: Estrogen receptor (Homo sapiens) (UniProt P03372)
# Assay: qHTS assay for small molecule agonists of estrogen receptor alpha signaling (AID 588514); further: nearly all actives have a fitted effect of over 70% in size;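 on activation: 0% = vehicle only and 100% = reference agonist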
# Details: ER-alpha-UAS-bla HEK293, beta-lactamase ratio, 18 h; series mostly up to 76.8 µM; activation: at the top concentration
# Excerpt: NIH Chemical Genomics Center [NCGC]
# U.S. Environmental Protection Agency [EPA]
# National Institutes of Environmental Health Sciences [NIEHS]
# National Toxicology Program [NTP]
# Estrogen receptor alpha (ER-alpha) is an important member of nuclear hormone receptors. ER-alpha plays important role in breast cancer as well as in other women's health issues. The majority of breast cancers is estrogen receptor (ER) positive and depends on estrogen for growth. There is also growing concern for some of environmental chemicals which may contribute the increasing the incidence of breast cancer. Therefore, it is important to understand the effect of environmental chemicals in ER-alpha signaling pathway.
# NCGC Assay Protocol Summary
# Using a beta-lactamase reporter-gene under control of the ER response element, a cell-based assay [ER-alpha-UAS-bla GripTiteTM cell-Based Assay from Invitrogen] was used to measure ER-alpha signaling pathway in agonist mode. ER-alpha-UAS-bla-GripTite HEK 293 cells were used with assay medium containing 2% charcoal/dextran treated FBS, 0.1 mM NEAA and 1 mM sodium pyruvate. Cells were cultured in this assay medium overnight in the flasks before the assay. The assay was performed in clear bottom black Greiner 1536-well plates. 17-beta-estradiol was used as a positive control in the screen. Library compounds were measured for their ability to either stimulate the reporter gene activity. Compounds were screened in a titration series in 1536-well format. […] Data was normalized relative to 17-beta-estradiol control (20 nM, 100%), and DMSO only wells (basal, 0%). Concentration-response titration points for each compound were fitted to the Hill equation yielding concentrations of half-maximal stimulation (EC50) and maximal response (efficacy) values.
# qHTS protocol for ER-alpha beta-lactamase assay in agonist mode
# [Step] [Parameter] [Value] [Description]
# 1. Reagent; 6 uL; 5000 cells/well
# 2. Incubation; 37 C for 4 hrs
# 4. Controls (17-beta-estradiol); 23 nL
# - Dose response, start 1uM, 1:3 dilutions with duplicates
# - Two columns with 20 and 0.5 nM (final) concentration.
# 5. Incubation; 37 C for 18 hrs
# 6. Detection reagent; 1 uL of CCF4-dye
# 7. Incubation; RT for 2 hrs
# 8. Detection; Fluorescence; Envision plate reader or Acumen plate reader
# Chain of Estrogen receptor (Homo sapiens) (P03372 whole entry, looked up): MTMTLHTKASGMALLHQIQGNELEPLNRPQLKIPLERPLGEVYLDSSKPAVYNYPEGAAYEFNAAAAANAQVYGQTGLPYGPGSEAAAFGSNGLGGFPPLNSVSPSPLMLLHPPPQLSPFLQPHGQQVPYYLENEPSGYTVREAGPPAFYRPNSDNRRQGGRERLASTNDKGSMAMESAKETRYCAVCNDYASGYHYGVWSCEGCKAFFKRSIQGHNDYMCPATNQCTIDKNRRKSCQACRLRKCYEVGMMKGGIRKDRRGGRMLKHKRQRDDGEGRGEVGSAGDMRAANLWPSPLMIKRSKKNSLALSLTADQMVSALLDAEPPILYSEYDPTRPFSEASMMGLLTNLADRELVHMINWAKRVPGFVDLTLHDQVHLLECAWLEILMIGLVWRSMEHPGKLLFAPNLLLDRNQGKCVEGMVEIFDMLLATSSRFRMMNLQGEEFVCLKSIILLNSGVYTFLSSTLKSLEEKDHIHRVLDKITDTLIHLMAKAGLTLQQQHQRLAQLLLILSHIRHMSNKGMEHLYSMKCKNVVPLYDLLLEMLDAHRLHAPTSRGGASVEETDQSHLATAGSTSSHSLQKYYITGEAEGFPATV
SMILES,Potency,activation [%]
CCCCCCCC(=O)O,inactive,–
CC1=CCC(C(C)(C)O)CC1 (stereo not drawn),–,-4.44
CC1(C)C(C=C(Cl)Cl)C1C(=O)OCc1cccc(Oc2ccccc2)c1 (stereo not drawn),inactive,–
CCCCC/C=C\C/C=C\CCCCCCCC(=O)O,inactive,–
CC(C)=O,–,-0.988
O=C(O)CCC(=O)C(=O)O,–,5.11
CCOc1ccc2c(c1)C(C)=CC(C)(C)N2,–,8.89
CC1=C2[C@@H]([C@H](C)CC[C@H]2/C=C(\C)C(=O)O)[C@H](O)C1,–,1.51
O=CCCCC=O,–,-2.24
CC(O)CO (stereo not drawn),–,-0.945
CCOC(C)=O,–,2.48
CC1=C(/C=C/C(C)=C/C=C/C(C)=C/CO)C(C)(C)CCC1,3.16 µM (active),–
CCCCCCCC/C=C\CCCCCCCC(=O)O,inactive,–
